# Laboratory results as given in PubChem BioAssay.
# The source made the active and inactive calls.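 The calls were made as follows, unless noted: active = inhibition above 20% together with a positive visual image hit; inconclusive = visual image hit but inhibition not above 20%; inactive = no visual image hit.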
# Experiment: inhibitors of TNFa-induced NFkB p65 translocation, primary screen, imaging, HUVEC, MLSMR starter and 10KST1 sets (AID 438);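 also: compound added about 3h40 before a 20 min TNFalpha stimulation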;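 as to inhibition: signal is the nuclear over cytoplasmic p65 intensity ratio per well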
# Settings: HUVEC TNFa-induced p65 nuclear translocation; cell count: measured here: nuclei count (cytotoxicity indicator), at 2.08 µM; inhibition: at 2 µM, stronger effect = higher value, 0% TNFa-plus-vehicle, 100% no-TNFa wells
Compound,cell count,inhibition
CC(=O)c1c(C)[nH]c(C(=O)Nc2ccc3c(c2)OCCO3)c1C,402,-3.5% (inactive)
O=c1cc(-c2ccccc2)[nH]c2nc3ccccc3n12,302,-1.2% (inactive)
Cc1cccc(-n2c(Cc3cc(=O)[nH]c(=O)[nH]3)nnc2SCC(=O)NCc2ccco2)c1,400,-4% (inactive)
O=C(COc1nnc2ccccn12)N1CCN(S(=O)(=O)c2ccccc2)CC1,691,-3.3% (inactive)
Cc1cc(N2C(=O)C3C4C=CC(C4)C3C2=O)ccc1Br (stereo not given),775,18.7% (inactive)
Cc1ccc(S(=O)(=O)N(CC(=O)N2CCOCC2)CC(=O)N2CCOCC2)cc1,676,-9% (inactive)
COc1ccc(C2=NOC(C(=O)NCc3ccc(F)cc3)C2)cc1OC (stereo not given),601,14.3% (inactive)
COCCCNS(=O)(=O)c1ccc2c(c1)CCN2C(C)=O,416,0.3% (inactive)
COc1ccc(C(NC(=O)c2ccco2)c2ccc(OC)c(OC)c2)cc1 (stereo not given),373,27.4% (active)
CCC(C)N=C1SCC(C)(/C=N/O)S1 (stereo not given),367,-7.2% (inactive)
COc1ccc(-c2noc(CCC(=O)Nc3nc4ccccc4s3)n2)cc1,540,-8.6% (inactive)
CCCC1(C(=O)OCC)NC(c2ccc(N(C)C)cc2)C2C(=O)N(c3ccccc3)C(=O)C21 (stereo not given),468,-0.5% (inactive)
Cc1nnc(SCC(=O)Nc2ccc3c4c(cccc24)CC3)n1C,336,1.8% (inactive)
CCCCCC1NC(=O)NC1CCCCCC(=O)O (stereo not given),457,0% (inactive)
O=C(Nc1ccccc1C(=O)N1CCCCCC1)c1cccc(S(=O)(=O)N2CCOCC2)c1,492,-6.5% (inactive)
CC(C(=O)c1ccccc1)n1cnc2ccccc2c1=O (stereo not given),646,6.4% (inactive)
COc1cc(OC)c(C(=O)Nc2ncn[nH]2)cc1OC,667,-1.1% (inactive)
CCOC(=O)C1=C(Cn2cnc3ccccc32)NC(=O)NC1c1cc(C)ccc1C (stereo not given),562,-10.3% (inactive)
CCOC(=O)c1c(NC(=O)CSc2nnc(-c3cccnc3)o2)sc(C)c1C,431,-13.1% (inactive)
CC(=O)c1cc2c(=O)c3cc(C)ccc3oc2nc1C,410,5.3% (inactive)

Compound,cell count,inhibition
COc1ccc(NC(=O)CSc2nnc(-c3ccncc3)n2CC2CCCO2)c(OC)c1 (stereo not given),587,-6.1% (inactive)
CCOC(=O)c1ccccc1NC(=O)COC(=O)C1=COCCO1,595,-3.1% (inactive)
CCN(Cc1nc2cc(OC)c(OC)cc2c(=O)[nH]1)C(=O)c1ccc(S(=O)(=O)N(C)C)cc1,311,11.1% (inactive)
COc1ccc(Cc2nn3c(-c4cc(OC)c(OC)c(OC)c4)nnc3s2)cc1,552,7.6% (inactive)
Cc1nc(NC(=O)C2CC3CCCC(C2)C3=O)sc1C (stereo not given),411,4.4% (inactive)
O=S(=O)(NC1=NCCC1)c1cccs1,524,-7% (inactive)
O=C(COC(=O)C1=COCCO1)Nc1ccccc1Oc1ccccc1,672,9.6% (inactive)
O=C(CSc1nc(-c2ccco2)cc(C(F)(F)F)n1)N1CCCc2ccccc21,700,0% (inactive)
O=c1oc2ccccc2n1CCc1ccccc1,470,-4.6% (inactive)
CS(=O)(=O)N(CC(=O)O)c1cccc(Cl)c1,358,9.8% (inactive)
O=C(OCC(=O)N1CCCC1)c1cncc(Br)c1,682,16.5% (inactive)
O=C(O)C1CC(=O)N(Cc2ccccc2)C1 (stereo not given),398,-1.8% (inactive)
CC(C(=O)Oc1ccc2c(c1)OCO2)N1C(=O)c2ccccc2C1=O (stereo not given),790,-10.1% (inactive)
COc1cccc(-n2nnnc2SCC(=O)NCc2ccco2)c1,423,-3.3% (inactive)
CCOC(=O)c1cccc(NC(=O)CCn2nnc3ccccc32)c1,341,1.2% (inactive)
Clc1ccc(Cl)c(-c2nn3c(COc4ccccc4)nnc3s2)c1,678,-5% (inactive)
Nc1nnc(SCC(=O)N2CCN(c3ccccc3)CC2)n1-c1ccccc1,774,-11.4% (inactive)
C=CCn1c(C)cc(C(=O)CSc2nc3ccccc3c(=O)[nH]2)c1C,278,-0.8% (inactive)
c1ccc(-c2cn3cccnc3n2)cc1,746,-0.7% (inactive)
C#CC(CO)N(CCN(Cc1ccccc1)C(C#C)CO)Cc1ccccc1 (stereo not given),370,1.8% (inactive)

# Experiment: inhibitors of mutant huntingtin aggregation, primary screen, imaging, exon1htt(103Q)mCFP cells, high-content imaging (AID 483;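 active = visual image review flags a hit and inhibition of aggregation exceeds 20%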;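 also: compound exposure lasted 3 days before fixation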;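 as to nuclei count: percent of the per-plate median nuclei count of sample wells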)
# Settings: exon1htt(103Q)mCFP cell line, aggregate imaging, at 2 µM; inhibition of aggregation: stronger effect = higher value; nuclei count: measured here: cell count, toxicity
Compound,nuclei count [%],inhibition of aggregation
CC(=O)c1c(C)[nH]c(C(=O)Nc2ccc3c(c2)OCCO3)c1C,115,-4.8% (inactive)
O=c1cc(-c2ccccc2)[nH]c2nc3ccccc3n12,99.6,15.1% (inactive)
Cc1cccc(-n2c(Cc3cc(=O)[nH]c(=O)[nH]3)nnc2SCC(=O)NCc2ccco2)c1,90,-21.7% (inactive)
O=C(COc1nnc2ccccn12)N1CCN(S(=O)(=O)c2ccccc2)CC1,95.4,-29.7% (inactive)
Cc1cc(N2C(=O)C3C4C=CC(C4)C3C2=O)ccc1Br (stereo not given),110,0.6% (inactive)
Cc1ccc(S(=O)(=O)N(CC(=O)N2CCOCC2)CC(=O)N2CCOCC2)cc1,108,-5.6% (inactive)
COc1ccc(C2=NOC(C(=O)NCc3ccc(F)cc3)C2)cc1OC (stereo not given),2.5,-82.4% (inactive)
COCCCNS(=O)(=O)c1ccc2c(c1)CCN2C(C)=O,125,-9.3% (inactive)
COc1ccc(C(NC(=O)c2ccco2)c2ccc(OC)c(OC)c2)cc1 (stereo not given),104,-4.2% (inactive)
CCC(C)N=C1SCC(C)(/C=N/O)S1 (stereo not given),80.1,16.5% (inactive)
COc1ccc(-c2noc(CCC(=O)Nc3nc4ccccc4s3)n2)cc1,50.7,21.7% (inactive)
CCCC1(C(=O)OCC)NC(c2ccc(N(C)C)cc2)C2C(=O)N(c3ccccc3)C(=O)C21 (stereo not given),92.4,4.8% (inactive)
Cc1nnc(SCC(=O)Nc2ccc3c4c(cccc24)CC3)n1C,97.3,-11.5% (inactive)
CCCCCC1NC(=O)NC1CCCCCC(=O)O (stereo not given),103,11.7% (inactive)
O=C(Nc1ccccc1C(=O)N1CCCCCC1)c1cccc(S(=O)(=O)N2CCOCC2)c1,74.5,-11.4% (inactive)
CC(C(=O)c1ccccc1)n1cnc2ccccc2c1=O (stereo not given),93,17.6% (inactive)
COc1cc(OC)c(C(=O)Nc2ncn[nH]2)cc1OC,107,-12% (inactive)
CCOC(=O)C1=C(Cn2cnc3ccccc32)NC(=O)NC1c1cc(C)ccc1C (stereo not given),106,-15.4% (inactive)
CCOC(=O)c1c(NC(=O)CSc2nnc(-c3cccnc3)o2)sc(C)c1C,73.6,24.3% (inactive)
CC(=O)c1cc2c(=O)c3cc(C)ccc3oc2nc1C,93.5,7.1% (inactive)

Compound,nuclei count [%],inhibition of aggregation
COc1ccc(NC(=O)CSc2nnc(-c3ccncc3)n2CC2CCCO2)c(OC)c1 (stereo not given),87.6,18.1% (inactive)
CCOC(=O)c1ccccc1NC(=O)COC(=O)C1=COCCO1,61.5,14% (inactive)
CCN(Cc1nc2cc(OC)c(OC)cc2c(=O)[nH]1)C(=O)c1ccc(S(=O)(=O)N(C)C)cc1,119,-0.9% (inactive)
COc1ccc(Cc2nn3c(-c4cc(OC)c(OC)c(OC)c4)nnc3s2)cc1,95.1,17.4% (inactive)
Cc1nc(NC(=O)C2CC3CCCC(C2)C3=O)sc1C (stereo not given),110,-32.5% (inactive)
O=S(=O)(NC1=NCCC1)c1cccs1,102,11% (inactive)
O=C(COC(=O)C1=COCCO1)Nc1ccccc1Oc1ccccc1,90.2,31% (inactive)
O=C(CSc1nc(-c2ccco2)cc(C(F)(F)F)n1)N1CCCc2ccccc21,104,3.1% (inactive)
O=c1oc2ccccc2n1CCc1ccccc1,88.3,0% (inactive)
CS(=O)(=O)N(CC(=O)O)c1cccc(Cl)c1,106,-14.9% (inactive)
O=C(OCC(=O)N1CCCC1)c1cncc(Br)c1,83,23.5% (inactive)
O=C(O)C1CC(=O)N(Cc2ccccc2)C1 (stereo not given),110,-0.4% (inactive)
CC(C(=O)Oc1ccc2c(c1)OCO2)N1C(=O)c2ccccc2C1=O (stereo not given),104,9.8% (inactive)
COc1cccc(-n2nnnc2SCC(=O)NCc2ccco2)c1,94,-7.7% (inactive)
CCOC(=O)c1cccc(NC(=O)CCn2nnc3ccccc32)c1,112,4.8% (inactive)
Clc1ccc(Cl)c(-c2nn3c(COc4ccccc4)nnc3s2)c1,104,-9.4% (inactive)
Nc1nnc(SCC(=O)N2CCN(c3ccccc3)CC2)n1-c1ccccc1,99.4,2% (inactive)
C=CCn1c(C)cc(C(=O)CSc2nc3ccccc3c(=O)[nH]2)c1C,92,11.4% (inactive)
c1ccc(-c2cn3cccnc3n2)cc1,92.7,12.5% (inactive)
C#CC(CO)N(CCN(Cc1ccccc1)C(C#C)CO)Cc1ccccc1 (stereo not given),104,-12.5% (inactive)
